The campaign covered roughly 69,000 compounds. About 8,600 (12%) showed an effect of 50% or more. Many of the other results were omitted from the sample, so strong results are more common in it than they were.
These compounds were tested on Plasmodium berghei (assay: Screen against P. berghei liver stage (PbLuc), transformed with Luciferase, at 10uM). Conditions: tested at 10 uM.
Format: functional, HepG2

Row | SMILES | INHIBITION
1 | COC(CNC(=O)C1CCCC1)c1ccc(C)s1 (stereo not given) | 24.7%
2 | NC(=O)C1CCCN(C(=O)c2cccc(OCc3cscn3)c2)C1 (stereo not given) | 24.05%
3 | COc1ccc2c(c1)OCC(Cc1ccc(N)nc1C)C2 (stereo not given) | 76.3%
4 | CNCc1n[nH]c(=O)n1CC1CCCCC1 | 23.9%
5 | CNS(=O)(=O)c1ccc(CNC(=O)C2CCCN(C)C2)cc1 (stereo not given) | -34.8%
6 | COc1ccc(CN(C)Cc2c(C)noc2C)c(Br)c1OC | 26.8%
7 | CN(C)[C@H]1CCCCN(C(=O)CCc2csc(N)n2)C1 | 16.8%
8 | COc1ccc(C(=O)C2CCCN(c3cc(N)ncn3)C2)c(C)c1 (stereo not given) | 60.1%
9 | COc1cccc(CC(=O)N2CCCC2c2nc(C)c(F)c(O)n2)c1 (stereo not given) | 3.91%
10 | CCN(CC)C(=O)[C@@H]1C[C@H](N)CN1c1noc(-c2ccccc2)n1 | 9.04%
11 | Cc1nc(-c2ccccc2C(=O)O)cc(C2CCN(C(C)C)C2)n1 (stereo not given) | 24.8%
12 | CCS(=O)(=O)N1CCC2(CC(=O)N(c3ccc4c(c3)OCO4)C2)C1 (stereo not given) | -30.6%
13 | COC(=O)c1cc(C(=O)N2CCN(C)CC2)n(-c2ccccc2)n1 | 30.2%
14 | Cc1ccc(C2(O)CCN(Cc3nc(C)n4ccccc34)CC2)nc1 | 26.1%
15 | COc1ccc(Cl)c(-c2noc3ncn(CCC(=O)O)c(=O)c23)c1 | 25.9%
16 | Cc1cc(N2CCc3cncnc3C2)n2nc(C(F)(F)F)nc2n1 | 50.8%
17 | CCOc1cc(CNC(=O)CNC(=O)CC2CCCCC2)ccn1 | 6.23%
18 | CCN(Cc1ccncc1)C(=O)C(C)n1ccnc1C(C)C (stereo not given) | 10.3%
19 | c1cc(-c2nc(CN3CCc4c(ncn4C4CC4)C3)cs2)cs1 | 22.6%
20 | CN(Cc1ccc2c(c1)OCO2)C(=O)NCCc1cnn(C)c1 | 28.15%
21 | CN(CC(=O)Nc1nncs1)CC1CCCN1c1cccnn1 (stereo not given) | 3.77%
22 | Cn1cnc2c(N3CCOCC3)nc(C3CCNCC3)cc21 | -76.7%

Row | SMILES | INHIBITION
23 | Cc1cc(-c2cnc(N3CCOCC3)nc2-c2ccc(C)s2)on1 | 53%
24 | Cc1cccc(COC[C@@H]2CC[C@H]3[C@H](CCN3C(=O)CC3CC3)O2)n1 | 24.1%
25 | CS(=O)(=O)N1C[C@H]2CC[C@@H](C1)N(C(=O)CCc1ccsc1)C2 | -34.8%
26 | OCCN1CCN(Cc2coc(-c3cccc(Cl)c3)n2)CC1 | 33.3%
27 | CC(C)(O)CN1CCN(C(=O)c2cnn(-c3ccccc3F)c2)CC1 | 58.5%
28 | Fc1ccc(Cc2cccc(C3CCN(C4CCOCC4)CC3)n2)cc1 | 72.3%
29 | CN(C)C(=O)c1n[nH]c2c1CN(CC1CCC1)C2 | 30.5%
30 | CN(C)C(=O)c1cn[nH]c1C1CCCN1Cc1c[nH]cn1 (stereo not given) | 18.4%
31 | CS(=O)(=O)CCCN(CCCO)C1CCc2ccccc21 (stereo not given) | 21.7%
32 | O=C(CN1C=Nc2ccccc2S1(=O)=O)NCC1CC1 | 29.2%
33 | CNc1oc(-c2ccc(OC)c(S(=O)(=O)N(C)C)c2)nc1C#N | 8.46%
34 | CSCC(=O)NS(=O)(=O)c1ccc2c(c1)OCCO2 | 8.315%
35 | CC1=CC(C)(C)N(CN2C(=O)c3ccccc3C2=O)c2ccccc21 | 44.6%
36 | Cc1cc(C)n(-c2cncc(NCCNS(C)(=O)=O)n2)n1 | 29%
37 | CC1CCN(C(=O)[C@@H]2C[C@@H]3CCN(CC4CCOCC4)C[C@@H]3O2)CC1 | -24.9%
38 | CCCc1cc(N2CCC(NCCc3ccc(O)cc3)CC2)nc(C)n1 | 30.3%
39 | COCCC(=O)N1C[C@H]2CN(Cc3cccc(C)c3)C(=O)[C@H]2C1 | 14.9%
40 | CCC[C@@H]1CN(c2ncnc3sccc23)C[C@H]1NS(C)(=O)=O | 27.2%
41 | CCCNC(=O)CCNC(=O)N1CCC(=Cc2ccccc2)CC1 | 9%
42 | O=C1O[C@@H]2CN(Cc3cc4ccccc4o3)C[C@@H]2N1Cc1ccccn1 | 55%
43 | CCN1CCN(C(=O)C2CCCc3[nH]ncc32)CC1 (stereo not given) | -24.9%
44 | COc1ccc(-c2nnc(CNCCn3cc(C)cn3)o2)cc1 | 5.7%

Row | SMILES | INHIBITION
45 | COc1cc(CNc2cc(-c3ccoc3C)nn2CCO)ccc1F | 38.3%
46 | CCn1cncc1CNc1ccc(-c2nc(CC(C)C)no2)cn1 | 52%
47 | Cc1ccc(C(=O)NCCNCC2CNc3ccnn3C2)cc1 (stereo not given) | 7.67%
48 | COc1ccc(CN2CC[C@H]3O[C@@H](C(=O)NCC4CC4)CC[C@H]32)cc1 | 53%
49 | Cc1cnc(C)c(N2CCC3(CCCN(C4CCOCC4)C3=O)C2)n1 (stereo not given) | -30%
50 | COc1ccc(S(=O)(=O)NCc2cccnc2N(C)C)cc1F | 58.2%
51 | CC(C)C(=O)N1CCCC2(CCCN2Cc2cccnc2)C1 (stereo not given) | 10.5%
52 | COCCN(Cc1ccc(F)cc1Cl)C(=O)c1cc(C)n[nH]1 | 32.5%
53 | CC(C)Oc1ncccc1CNC(=O)N1CCC1 | 54.4%
54 | c1ccc(CN2CCCC(Cn3cncn3)C2)nc1 (stereo not given) | 24%
55 | CCN(CC1CCCCO1)C(=O)CCNC(=O)c1ccccc1F (stereo not given) | 28.5%
56 | CC(=O)N1CCCC2(C1)CN(c1nncs1)CCO2 (stereo not given) | 34%
57 | CC(C)Nc1ncnc2c1CCN(C(=O)NCc1cccc(F)c1)CC2 | 51.2%
58 | Cc1nn(C)c(C)c1C1CCCN1Cc1nc(C2CC2)no1 (stereo not given) | 21.2%
59 | O=C(c1cccnc1)N1CCC2(CC1)CNc1c(F)cccc12 | 40.5%
60 | CSc1ccccc1CN1CCn2nc(CNC(C)=O)cc2C1 | 55.4%
61 | COCCSCC(=O)NCc1ccc(N(C)C)nc1 | 43.5%
62 | O=C(O)CCNC(=O)Cc1csc(-c2cccc(Cl)c2)n1 | 25.1%
63 | COc1cccc(CN2CCCC2c2cncc(Nc3nncs3)n2)c1 (stereo not given) | -29.9%
64 | CCn1nc(C)c(C(=O)N2C[C@@H](CN(C)CCOC)[C@@H](CO)C2)c1C | 20%
65 | Cc1cccc(CN2CCc3ncnc(C4CC4)c3CC2)n1 | -27.4%
